# Experimental data as given in PubChem BioAssay AID1159580 (chemical genetic matrix, 2015).
# Screen size: about 5,500 compounds; about 2,000 (36%) were called active. Inconclusive results (about 18%) are left out. The list shows a part of the results. Unmarked numbers belong to inactive results. No stated cut-off is given here; in the data, active means normalized growth mostly below about 0.91 (no sharp cut-off); inconclusive means no clear call, values can overlap the other calls; inactive means mostly above about 0.92.
# Test: chemical genetic growth profiling, strain panel (AID 1159580);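 further: tested at 20 µM; growth read once vehicle control cultures reached saturation at 30 °C; 1 = growth at the plate median or of vehicle wells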
# Details: S. cerevisiae deletion strains, growth OD
# [1] = locus YDL101C, strain DUN1, stronger effect = lower value
# [2] = locus YHR030C, strain SLT2, stronger effect = lower value
structure (smiles),measurement,setting,value
O=C(CCn1c(=O)oc2ccccc21)Sc1ccc(C(F)(F)F)cc1,normalized growth,"locus YAR019C, strain CDC15, stronger effect = lower value",0.931
same,normalized growth,"locus YBL105C, strain PKC1, stronger effect = lower value",0.962
same,normalized growth,"locus YBR135W, strain CKS1, stronger effect = lower value",0.957
same,normalized growth,"locus YBR136W, strain MEC1, stronger effect = lower value",0.941
same,normalized growth,"locus YBR160W, strain CDC28, stronger effect = lower value",0.951
same,normalized growth,"locus YDL017W, strain CDC7, stronger effect = lower value",0.967
same,normalized growth,"locus YDL028C, strain MPS1, stronger effect = lower value",0.925
same,normalized growth,[1],0.975
same,normalized growth,"locus YDL108W, strain KIN28, stronger effect = lower value",0.94
same,normalized growth,"locus YDL132W, strain cdc53, stronger effect = lower value",0.965
same,normalized growth,"locus YDL214C, strain PRR2, stronger effect = lower value",0.793
same,normalized growth,"locus YDR052C, strain DBF4, stronger effect = lower value",0.961
same,normalized growth,"locus YDR054C, strain cdc34, stronger effect = lower value",0.936
same,normalized growth,"locus YDR226W, strain ADK1, stronger effect = lower value",0.951
same,normalized growth,"locus YDR477W, strain SNF1, stronger effect = lower value",0.742
same,normalized growth,"locus YER123W, strain YCK3, stronger effect = lower value",0.677
same,normalized growth,"locus YER133W, strain GLC7, stronger effect = lower value",0.876
same,normalized growth,"locus YFL009W, strain cdc4, stronger effect = lower value",0.917
same,normalized growth,"locus YFL029C, strain CAK1, stronger effect = lower value",0.937
same,normalized growth,"locus YFR003C, strain YPI1, stronger effect = lower value",0.97
same,normalized growth,"locus YFR019W, strain FAB1, stronger effect = lower value",0.942
same,normalized growth,"locus YFR028C, strain CDC14, stronger effect = lower value",0.958
same,normalized growth,"locus YGR040W, strain KSS1, stronger effect = lower value",0.7
same,normalized growth,"locus YGR052W, strain FMP48, stronger effect = lower value",0.774
same,normalized growth,"locus YGR092W, strain DBF2, stronger effect = lower value",0.473 (active)
same,normalized growth,[2],0.318 (active)
same,normalized growth,"locus YHR079C, strain IRE1, stronger effect = lower value",0.479 (active)
same,normalized growth,"locus YHR082C, strain KSP1, stronger effect = lower value",0.781
same,normalized growth,"locus YHR205W, strain SCH9, stronger effect = lower value",0.792
same,normalized growth,"locus YIL147C, strain SLN1, stronger effect = lower value",0.935
same,normalized growth,"locus YJL095W, strain BCK1, stronger effect = lower value",0.838
same,normalized growth,"locus YJL128C, strain PBS2, stronger effect = lower value",0.929
same,normalized growth,"locus YJL157C, strain FAR1, stronger effect = lower value",0.703
same,normalized growth,"locus YJR016C, strain ILV3, stronger effect = lower value",0.966
same,normalized growth,"locus YJR066W, strain TOR1 (second series), stronger effect = lower value",0.418 (active)
same,normalized growth,"locus YJR066W, strain TOR1, stronger effect = lower value",0.587
same,normalized growth,"locus YKL048C, strain ELM1, stronger effect = lower value",0.897
same,normalized growth,"locus YKL067W, strain YNK1, stronger effect = lower value",0.779
same,normalized growth,"locus YKL101W, strain HSL1, stronger effect = lower value",0.834
same,normalized growth,"locus YKL193C, strain SDS22, stronger effect = lower value",0.955
same,normalized growth,"locus YKL203C, strain TOR2, stronger effect = lower value",0.937
same,normalized growth,"locus YLR113W, strain HOG1, stronger effect = lower value",0.848 (active)
same,normalized growth,"locus YLR133W, strain CKI1, stronger effect = lower value",0.779
same,normalized growth,"locus YLR403W, strain SFP1, stronger effect = lower value",0.799
same,normalized growth,"locus YML070W, strain DAK1, stronger effect = lower value",0.879
same,normalized growth,"locus YMR001C, strain CDC5, stronger effect = lower value",0.938
same,normalized growth,"locus YMR205C, strain PFK2 (second series), stronger effect = lower value",0.882
same,normalized growth,"locus YMR277W, strain FCP1, stronger effect = lower value",0.919
same,normalized growth,"locus YNL006W, strain LST8, stronger effect = lower value",0.954
same,normalized growth,"locus YNL020C, strain ARK1, stronger effect = lower value",0.783
same,normalized growth,"locus YNL161W, strain CBK1, stronger effect = lower value",0.962
same,normalized growth,"locus YNL183C, strain NPR1, stronger effect = lower value",0.778
same,normalized growth,"locus YNL207W, strain RIO2, stronger effect = lower value",0.949
same,normalized growth,"locus YNL222W, strain SSU72, stronger effect = lower value",0.935
same,normalized growth,"locus YNL307C, strain MCK1 (second series), stronger effect = lower value",0.557 (active)
same,normalized growth,"locus YOL078W, strain AVO1, stronger effect = lower value",0.951
same,normalized growth,"locus YOL136C, strain PFK27, stronger effect = lower value",0.851
same,normalized growth,"locus YOR061W, strain CKA2, stronger effect = lower value",0.607 (active)
same,normalized growth,"locus YOR119C, strain RIO1, stronger effect = lower value",0.922
same,normalized growth,"locus YOR329C, strain SCD5, stronger effect = lower value",0.965
same,normalized growth,"locus YPL031C, strain PHO85, stronger effect = lower value",0.732
same,normalized growth,"locus YPL153C, strain RAD53, stronger effect = lower value",0.552 (active)
same,normalized growth,"locus YPL204W, strain HRR25, stronger effect = lower value",0.813
same,normalized growth,"locus YPL209C, strain IPL1, stronger effect = lower value",0.971
same,normalized growth,"locus YPL256C, strain CLN2, stronger effect = lower value",0.83 (active)
same,normalized growth,"locus YPR025C, strain CCL1, stronger effect = lower value",0.956
same,normalized growth,"locus YPR106W, strain ISR1, stronger effect = lower value",0.956
same,normalized growth,"locus YPR111W, strain DBF20, stronger effect = lower value",0.93
same,normalized growth,"strain NNK1, stronger effect = lower value",0.96
same,normalized growth,"strain TSCII, stronger effect = lower value",0.931
N#Cc1cccc(Cn2c(=O)oc3ccccc32)c1,normalized growth,"locus YAL013W, strain DEP1, stronger effect = lower value",0.988
same,normalized growth,"locus YBR229C, strain ROT2, stronger effect = lower value",0.991
same,normalized growth,[1],0.977
same,normalized growth,"locus YDR150W, strain NUM1, stronger effect = lower value",0.998
same,normalized growth,"locus YEL061C, strain CIN8, stronger effect = lower value",0.989
same,normalized growth,"locus YGR078C, strain PAC10, stronger effect = lower value",1
same,normalized growth,"locus YGR229C, strain SMI1, stronger effect = lower value",0.985
same,normalized growth,[2],0.907
same,normalized growth,"locus YHR087W, strain rtc3, stronger effect = lower value",0.988
same,normalized growth,"locus YJL187C, strain SWE1, stronger effect = lower value",0.996
same,normalized growth,"locus YJR043C, strain POL32, stronger effect = lower value",1
same,normalized growth,"locus YJR075W, strain HOC1, stronger effect = lower value",0.986
same,normalized growth,"locus YKL190W, strain CNB1, stronger effect = lower value",1
same,normalized growth,"locus YLR039C, strain RIC1, stronger effect = lower value",1.04
same,normalized growth,"locus YLR058C, strain SHM2 (second series), stronger effect = lower value",0.998
same,normalized growth,"locus YLR085C, strain ARP6, stronger effect = lower value",1.11
same,normalized growth,"locus YLR262C, strain YPT6, stronger effect = lower value",1.01
same,normalized growth,"locus YML094W, strain GIM5, stronger effect = lower value",0.972
same,normalized growth,"locus YMR219W, strain ESC1, stronger effect = lower value",0.993
same,normalized growth,"locus YMR263W, strain SAP30, stronger effect = lower value",0.995
same,normalized growth,"locus YNL153C, strain GIM3, stronger effect = lower value",0.998
same,normalized growth,"locus YNL298W, strain CLA4 (second series), stronger effect = lower value",0.996
same,normalized growth,"locus YNL322C, strain KRE1, stronger effect = lower value",0.984
same,normalized growth,"locus YNR030W, strain Alg12, stronger effect = lower value",0.977
same,normalized growth,"locus YOL006C, strain TOP1, stronger effect = lower value",1.04
same,normalized growth,"locus YPL055C, strain LGE1, stronger effect = lower value",1.01
same,normalized growth,"locus YPL241C, strain CIN2, stronger effect = lower value",1.06
same,normalized growth,"locus YPR135W, strain CTF4, stronger effect = lower value",1
